# DT40 TDP1 CPT: qHTS for Inhibitors of human tyrosyl-DNA phosphodiesterase 1 (TDP1): qHTS in cells in presence of CPT | chicken DT40 Tdp1-/-;hTDP1 cells + 20 nM CPT, ATP luminescence, 48 h | Potency, µM (series often up to 46.2 µM), inactives show top-dose activity change, negative = growth inhibition, hits mostly inhibitors | hit rate 12% among 420,000 | AID 686979, 2013; note: potency is the fitted concentration of half-maximal effect; nearly all actives have a fitted effect of over 55% in size
#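 Chicken DT40 Tdp1-/- cells stably complemented with human TDP1 were seeded at 400 cells/well in medium containing 20 nM camptothecin, exposed to pin-transferred compounds, and grown at 37 °C for at least 48 hr. Viability was read as ATP luminescence.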
# IL-1B inflam inh: qHTS for Inhibitors of Inflammasome Signaling: IL-1-beta AlphaLISA Primary Screen; hit rate 4.7% among 360,000; activity change, % at 57.5 µM; THP-1 LPS/ATP IL-1B secretion, AlphaLISA, 16 h; hits give low values; in the data active = activity change below about -50%; inconclusive = mostly about -30% to -49%
#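 Secreted IL-1B measured by AlphaLISA bead assay after 16 h compound exposure of THP-1 cells; compounds (final up to 57.5 uM) added 1 h before LPS (250 ng/mL) and ATP (1.25 mM) stimulation; lower signal means less secretion.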
# HT1080 IDH1KD tx: qHTS for induction of synthetic lethality in tumor cells producing 2HG: qHTS for the HT-1080-IDH1KD cell line; HT-1080 IDH1 knockdown viability, ATP luminescence, 48 h; Potency, µM (titrated, usually from 46.1 µM), without a hit: top-dose activity, negative = toxicity, actives largely listed as cytotoxic; hit rate 2% among 360,000; AID 686971, 2013;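 note: potency is the fitted concentration of half-maximal effect; 0% = DMSO wells and -100% = cell-free medium wells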
#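 Viability of IDH1-knockdown HT-1080 fibrosarcoma cells was assessed by CellTiter-Glo after 48 h at 37 °C with titrated compound; concentration-effect curves were classified by fit quality and response size.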
# TDP1 cell noCPT: qHTS for Inhibitors of human tyrosyl-DNA phosphodiesterase 1 (TDP1): qHTS in cells in absence of CPT; DT40 Tdp1-/- hTDP1 cells, no CPT, ATP luminescence, 48 h; Potency, µM (doses to about 46.2 µM), for the others: at the highest dose activity change, negative = growth inhibition, hits mostly inhibitors; hit rate 15% among 420,000; note: potency is the fitted concentration of half-maximal effect; nearly all actives have a fitted effect of over 55% in size
#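 Luminescent ATP content (CellTiter-Glo) served as the growth readout. Knockout chicken DT40 cells expressing human TDP1 were exposed to compounds without camptothecin for a minimum 48 hr at 37 °C.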
# HT1080NT lethal: qHTS for induction of synthetic lethality in tumor cells producing 2HG: qHTS for the HT-1080-NT fibrosarcoma cell line; hit rate 1.6% among 360,000; Potency, µM (doses to about 46.1 µM), inactives show top-dose activity, negative = less viability, most hits filed as cytotoxic; HT-1080-NT fibrosarcoma viability, CellTiter-Glo ATP luminescence, 48 h;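 note: NT is the 2HG producing partner of a matched IDH1 knockdown line; potency is the fitted concentration of half-maximal effect; 0% = DMSO-treated cells and -100% = media-only wells without cells; nearly all actives have a fitted effect of over 55% in size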
#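 Toxicity toward the 2HG-producing NT line was scored as %Activity, normalised to DMSO and no-cell wells, from CellTiter-Glo luminescence after 48 hours' treatment.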
# An asterisk follows results filed as active; i = inactive; ? = inconclusive; / = not tested or not shown; ! = not confirmed by another sample; [ ] = another dose, or the depositor's remark. Most compounds without a hit are left out; they make up all but 19% or so of the library. Unless noted, calls come from the whole dose curve; as a rule, active = well fitted curve in the direction sought with a large enough effect; inconclusive = small, poorly fitted or top-dose-only effect, or another doubt; inactive = no such curve, though single readings can be large; an effect the other way counts as inactive or inconclusive. Unless noted, % is set by controls: 0 for no effect and ±100 for the full control effect.
SMILES,DT40 TDP1 CPT,IL-1B inflam inh,HT1080 IDH1KD tx,TDP1 cell noCPT,HT1080NT lethal
Cc1ccc(N(Cc2cc3ccc(C)cc3[nH]c2=O)S(C)(=O)=O)c(C)c1,?,-18,-3%,?,-4%
COc1ccc(Cl)cc1NC(=O)CN(C)CC(=O)Nc1cc(OC)c(OC)c(OC)c1,5.8µM*,0,8.2µM*,4.1µM*,12µM*
COc1ccccc1NC(=O)CSc1nc(-c2ccc(C(C)(C)C)cc2)c(C#N)c(=O)[nH]1,-15%,/,/,-8%,/
COc1cc(-c2cc(C(=O)NCCc3ccc(S(N)(=O)=O)cc3)c3ccccc3n2)cc(OC)c1OC,4.1µM*,-52*,-4%,3.3µM*,-1%
O=C(N/N=C/c1cccc(NC(=O)c2ccc(Cl)cc2)c1)c1cccc(O)c1,?,12,?,13µM*,?
COc1ccc(CCNc2ncnc3sccc23)cc1OC,0.16µM*,-8,?,0.29µM*,?
COc1ccc(C(CNC(=O)COc2cc(C)cc(C)c2)N2CCCCC2)cc1 (centres undefined),23µM*,/,/,?,/
CCc1nc2c(OCc3ccc(F)cc3)cccn2c1N(C)C(=O)CC(C)C,?,-1,-3%,?,2%
O=C(Nc1c(C(=O)Nc2cccc(F)c2)oc2ccccc12)c1cc2ccccc2o1,18µM*,/,/,15µM*,/
CC(=O)c1ccc(Nc2ccc([N+](=O)[O-])c3nonc23)cc1,?,-12,?,23µM*,?
NC(=O)c1cc2cc(Br)ccc2o/c1=N/NC(=O)c1cccc(F)c1,-23%,-26,2%,16%,-4%
CCC(C)NC(=O)c1sc2nc(C)c(C(=O)Nc3ccc(C)cc3C)c(-c3ccccc3Cl)c2c1N (centres undefined),15µM*,/,/,?,/
Cn1c(=O)c(-c2ccc(F)c(F)c2)nc2cncnc21,9%,/,/,3%,/
O=C(Nc1nnc(-c2cccs2)o1)c1cccc(Oc2ccccc2)c1,10µM*,27,?,7.3µM*,?
CCOC(=O)c1ccc(NC(=O)Nc2cc3c(cc2N2CCCC2)n(C)c(=O)n3C)cc1,?,/,/,23µM*,/
COc1cc(/C=C/C(=O)Nc2nc3ccc(S(=O)(=O)N(C)C)cc3s2)cc(OC)c1OC,?,28,6.5µM*,?,?
CCOC(=O)c1ccc(NC(=O)CCn2c(=O)c3cccn3c3cccnc32)cc1,21µM*,/,/,?,/
COc1ccc(C[C@H]2CN3C(=NC[C@H]3C)N2CCNC(=O)c2ccc(C)c(Br)c2)cc1,6.5µM*,?,?,5.8µM*,-28%
COc1ccc(CN2CC(=O)N3[C@H]4c5ccc(OC)cc5OC[C@@H]4[C@H](c4ccccc4)[C@]3(C)C2=O)cc1,?,-19,3%,18µM*,-3%
CNC(=O)NC(=O)C(C)OC(=O)c1c2c(nc3ccccc13)/C(=C/c1cccs1)CC2 (centres undefined),21µM*,-4,-8%,18µM*,-2%
Cc1cnc(-n2ncc(C(=O)NCC3CCCN(C)C3)c2C)nc1-c1cccs1 (centres undefined),-11%[9.04 µM],/,/,-13%,/
Cc1c(CCCN)c2ccccc2n1Cc1ccccc1,?,-71*,21µM*,16µM*,?
Cc1cc(=O)[nH]c(SCC(=O)NCC2CCCCC2)c1C#N,-5%,20,-7%,0%,-2%
C=CCOc1ccccc1CN1CCC(Cc2ccccc2)CC1,?,-86*,?,?,-28%
OCCNc1nc2ccccc2nc1NCCO,-16%,10,6%,-6%,5%
SMILES,DT40 TDP1 CPT,IL-1B inflam inh,HT1080 IDH1KD tx,TDP1 cell noCPT,HT1080NT lethal
Cc1cc(SCC(=O)OC/C(O)=C(\C#N)c2nc3ccccc3[nH]2)c(C)cc1Br,?,-100*,?,?,?
CCN(CC)S(=O)(=O)c1ccc(-c2csc(=Nc3cccc(C(F)(F)F)c3)n2Cc2ccc3c(c2)OCO3)cc1,?,/,/,9.2µM*,/
CCCNC(=O)c1csc(Nc2cccc3ccccc23)n1,?,12,5%,?,-5%
CCCc1nc2cc(C)c(Br)c(C)n2c1Cc1ccccc1OC,26µM*,20,-29%,15µM*,?
O=C(Nc1cccc2ncccc12)c1cccc(Br)c1,-6%,10,-1%,-17%,3%
COc1ccc(OC)c(NC(=O)COC(=O)c2c3c(nc4ccccc24)CCCC3)c1,23µM*,6,?,21µM*,?
Cc1cccc(NC(=S)N/N=C2\CC(C)(C)Oc3ccc(O)cc32)c1,3.7µM*,?,-16%,2.6µM*,-18%
O=C(NCCS(=O)(=O)N1CCN(c2ccccc2)CC1)c1ccc(Br)o1,-5%,22,10%,-19%,0%
Cc1cccc2sc(NNC(=O)c3ccc(S(=O)(=O)N4CCCC(C)C4)cc3)nc12 (centres undefined),4.1µM*,135,21µM*,3.7µM*,?
Cc1ccc(CN2C(=O)CSC2c2ccccc2F)cc1 (centres undefined),?,41,-9%,-9%,1%
O=C(O)C1=CC(=C(c2ccc(O)c(C(=O)O)c2)c2ccc(O)c(C(=O)O)c2)C=CC1=O,6%,/,7%,1%,2%
Cc1ccc(NC(=O)CN2C(=O)CCc3cc(S(=O)(=O)N4CCOCC4)ccc32)cc1N(C)C,-8%,/,/,3%,/
CCn1cc(CN2Cc3ccccc3OC(c3ccccc3OC)C2)c(C)n1 (centres undefined),-8%[9.04 µM],/,/,?,/
CCOc1ccc(CCNC(=O)c2cc3c(=O)oc4ccc(C)cc4c3s2)cc1OCC,13µM*,/,/,?,/
O=C(Cc1sc(Nc2ccccc2)nc1-c1ccccc1)NCc1ccccc1,16µM*,-68*,?,?,?
COc1ccccc1Cc1c(-c2ccccc2)nc2ccc(Cl)cn12,?,28,-13%,?,-23%
O=C1c2cccc(NCCCNCCO)c2C(=O)c2cccc(NCCCNCCO)c21,5.8µM*,-103*,16µM*,5.8µM*,?
Cc1[nH]c2ccccc2c1C(=O)C(=O)N1CC=C(c2ccccc2)CC1,15µM*,-14,21µM*,23µM*,?
